Measured values taken from PubChem BioAssay (NCI).
Compounds without any hit were thinned out: in the full panel of roughly 83,000, 20% have a hit.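 Note: values are percent growth. 100 is the growth of untreated cells, values between 100 and 0 indicate rising inhibition; between -100 and 0 indicates cell death.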 Activity calls are given as the source filed them. The calls were made as follows: active = growth percent below 10; inactive = the rest.

What was measured:
Assay in all cases: NCI-60 one-dose screen, 48 h (100 = growth as untreated, 0 = no growth, -100 = all killed)
Details in all cases: 10 µM unless noted
HCT-15 colon = system: HCT-15 colon
HT29 colon = system: HT29 colon
SNB-75 CNS = system: SNB-75 CNS
SNB-19 CNS = system: SNB-19 CNS
U251 CNS = system: U251 CNS
PC-3 prostate = system: PC-3 prostate
SK-MEL-5 melanoma = system: SK-MEL-5 melanoma
UACC-62 melanoma = system: UACC-62 melanoma
LOX IMVI melanoma = system: LOX IMVI melanoma
SK-MEL-28 melanoma = system: SK-MEL-28 melanoma
SK-MEL-2 melanoma = system: SK-MEL-2 melanoma
EKVX NSCLC = system: EKVX NSCLC
SN12C renal = system: SN12C renal
UO-31 renal = system: UO-31 renal
TK-10 renal = system: TK-10 renal
ACHN renal = system: ACHN renal
CAKI-1 renal = system: CAKI-1 renal
A498 renal = system: A498 renal
CCRF-CEM leukemia = system: CCRF-CEM leukemia
MOLT-4 leukemia = system: MOLT-4 leukemia

Measured: growth

COc1cc2cc(Oc3ccc(NC(=O)Nc4ccc(Cl)c(C(F)(F)F)c4)cc3)c(C)nc2cc1OCCN1CCOCC1
active: SK-MEL-5 melanoma -34.7% | LOX IMVI melanoma 9.99% | MOLT-4 leukemia -4.07%
inactive: HCT-15 colon 13.7% | HT29 colon 12% | SNB-75 CNS 53.3% | SNB-19 CNS 24.4% | U251 CNS 14.8% | PC-3 prostate 13% | UACC-62 melanoma 29.9% | SK-MEL-28 melanoma 42.9% | SK-MEL-2 melanoma 31.4% | EKVX NSCLC 17.2% | SN12C renal 10.1% | UO-31 renal 28.2% | TK-10 renal 42.8% | ACHN renal 10% | CAKI-1 renal 18.7% | A498 renal 41.5% | CCRF-CEM leukemia 10.4%

Cc1[nH]c(C(=O)Nc2ccc(C(=O)N3CCNCC3)cc2OC(C)C)c(Cl)c1Cl
inactive: HCT-15 colon 49.7% | SNB-75 CNS 77.5% | SNB-19 CNS 77.5% | U251 CNS 35.8% | PC-3 prostate 71.5% | SK-MEL-5 melanoma 93.4% | UACC-62 melanoma 102% | SK-MEL-28 melanoma 105% | SK-MEL-2 melanoma 106% | EKVX NSCLC 82.8% | SN12C renal 80.1% | UO-31 renal 47.9% | TK-10 renal 79.2% | ACHN renal 67.7% | CAKI-1 renal 48.8% | A498 renal 64.4% | CCRF-CEM leukemia 27.7% | MOLT-4 leukemia 54.1%
active: HT29 colon 9.76% | LOX IMVI melanoma -16%

COc1ccc(-c2cc(-c3cc(OC)c(OC)c(OC)c3)nc(N3CCOCC3)c2C#N)cc1
inactive: HCT-15 colon 66.6% | HT29 colon 76.1% | SNB-75 CNS 72.3% | SNB-19 CNS 86.7% | U251 CNS 64.5% | PC-3 prostate 62.7% | SK-MEL-5 melanoma 75.3% | UACC-62 melanoma 57.5% | LOX IMVI melanoma 74.7% | SK-MEL-28 melanoma 56.8% | SK-MEL-2 melanoma 76.1% | EKVX NSCLC 64.9% | SN12C renal 81% | UO-31 renal 63.7% | TK-10 renal 100% | ACHN renal 68.3% | A498 renal 76.7% | CCRF-CEM leukemia 89.9% | MOLT-4 leukemia 56.7%
active: CAKI-1 renal -22.7%

COc1ccc(C(=O)C[C@]2(O)C(=O)Nc3c(Cl)ccc(Cl)c32)cc1
inactive: HCT-15 colon 22.6% | HT29 colon 15.9% | SNB-19 CNS 38.9% | U251 CNS 33.9% | PC-3 prostate 34.3% | SK-MEL-5 melanoma 34.6% | UACC-62 melanoma 46.4% | LOX IMVI melanoma 45.9% | SK-MEL-28 melanoma 60.4% | SK-MEL-2 melanoma 37.5% | EKVX NSCLC 51.2% | SN12C renal 39.8% | UO-31 renal 46.8% | TK-10 renal 71.6% | ACHN renal 44.5% | CAKI-1 renal 32.3% | CCRF-CEM leukemia 15.8% | MOLT-4 leukemia 34.1%
active: SNB-75 CNS -39.5% | A498 renal -23.6%

O=c1cc(SCc2ccccc2)nc[nH]1
inactive: HCT-15 colon 105% | HT29 colon 109% | SNB-75 CNS 93.7% | SNB-19 CNS 107% | U251 CNS 107% | PC-3 prostate 97.7% | SK-MEL-5 melanoma 113% | UACC-62 melanoma 108% | LOX IMVI melanoma 107% | SK-MEL-28 melanoma 133% | SK-MEL-2 melanoma 111% | EKVX NSCLC 94.9% | SN12C renal 120% | UO-31 renal 103% | TK-10 renal 108% | ACHN renal 108% | CAKI-1 renal 85.6% | A498 renal 113% | CCRF-CEM leukemia 98.5% | MOLT-4 leukemia 89.4%

O=C(CS(=O)c1oc(-c2cccs2)nc1S(=O)(=O)c1ccc(Br)cc1)c1ccccc1 (stereo not given)
inactive: HCT-15 colon 101% | HT29 colon 102% | SNB-75 CNS 79.9% | SNB-19 CNS 86.9% | U251 CNS 88.2% | PC-3 prostate 85.5% | SK-MEL-5 melanoma 97.7% | UACC-62 melanoma 88.4% | LOX IMVI melanoma 104% | SK-MEL-28 melanoma 105% | SK-MEL-2 melanoma 89.3% | EKVX NSCLC 111% | SN12C renal 96.2% | UO-31 renal 80.3% | TK-10 renal 104% | ACHN renal 94.1% | CAKI-1 renal 90.9% | A498 renal 49.1% | CCRF-CEM leukemia 94.1% | MOLT-4 leukemia 94.2%

CCN(CC)Cc1cc(Nc2c3ccc(Cl)cc3nc3ccc(OC)cc23)ccc1O
active: SK-MEL-28 melanoma -5.73%
inactive: HCT-15 colon 34.1% | HT29 colon 11.8% | SNB-75 CNS 103% | SNB-19 CNS 57.2% | U251 CNS 57% | PC-3 prostate 78% | SK-MEL-5 melanoma 85.5% | UACC-62 melanoma 103% | LOX IMVI melanoma 24.9% | SK-MEL-2 melanoma 101% | EKVX NSCLC 76.2% | SN12C renal 56.6% | UO-31 renal 34.2% | TK-10 renal 96.6% | ACHN renal 59.7% | CAKI-1 renal 69.8% | A498 renal 77.2% | CCRF-CEM leukemia 60.4% | MOLT-4 leukemia 22.6%

Cc1cccc2c3c(sc12)C(c1ccc(F)cc1)C(C#N)=C(N)O3 (stereo not given)
active: HCT-15 colon 8.13% | HT29 colon 9.55% | PC-3 prostate 8.46% | SK-MEL-5 melanoma -3.29% | LOX IMVI melanoma 9.86% | CAKI-1 renal -0.939% | A498 renal 4.47%
inactive: SNB-75 CNS 23.4% | SNB-19 CNS 23.8% | U251 CNS 25.5% | UACC-62 melanoma 24.9% | SK-MEL-28 melanoma 62% | SK-MEL-2 melanoma 50.1% | EKVX NSCLC 52.6% | SN12C renal 25.2% | UO-31 renal 36.7% | TK-10 renal 78.8% | ACHN renal 24.8% | CCRF-CEM leukemia 13.8% | MOLT-4 leukemia 12.5%
